This note sets out measurements from PubChem BioAssay (NCATS).

Each structure is given as a SMILES string. Results filed as inconclusive are left out. The source made the active and inactive calls. Unless noted, the call rests on the fitted dose curve; in most records, active means well fitted inhibition curve with a large enough effect; inconclusive means small, poorly fitted or top-dose-only effect; inactive means no such curve, though single readings can be large or run the other way. Numbered stars: 1 amine (or outer) side, 2 acyl side, 3 side chain; on linkers, the order of the positions; unused ones are H or OH. Bridge positions count the residues as written; N and C are the ends. Square brackets hold non-standard residues; d marks the D form. Peptide text beside a SMILES is read from it. * marks the point of attachment. ξ: configuration not given here. ΔAla(Z-3-ureido) = NC(=O)N/C=C(\N)C(=O)O; X3 = NC1=NCCC(C(N[*:1])C(=O)[*:2])N1; ξβ3hOrn = NCCCC(N)CC(=O)*; Dap = NC[CH](N)C(=O)O
Potency means the concentration at half of the fitted maximal effect.

Tumor susceptibility gene 101 protein (Homo sapiens), sequence (Q99816 whole entry, looked up, the tested form may be a part): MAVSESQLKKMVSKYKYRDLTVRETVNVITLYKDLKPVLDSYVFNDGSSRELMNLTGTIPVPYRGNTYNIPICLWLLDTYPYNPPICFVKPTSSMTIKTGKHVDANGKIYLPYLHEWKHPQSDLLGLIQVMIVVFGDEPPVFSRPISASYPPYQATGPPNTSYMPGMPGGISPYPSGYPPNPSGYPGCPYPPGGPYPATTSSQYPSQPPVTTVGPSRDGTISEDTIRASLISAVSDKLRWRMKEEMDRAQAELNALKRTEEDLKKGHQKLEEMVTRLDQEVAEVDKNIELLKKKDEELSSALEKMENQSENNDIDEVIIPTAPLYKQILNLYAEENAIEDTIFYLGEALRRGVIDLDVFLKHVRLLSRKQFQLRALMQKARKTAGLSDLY

System in the first test: not listed separately
The experiment in a line: S16 Schwann cell PMP22 intronic element firefly luciferase assay (AID 624032). Further: nearly all actives have a fitted effect of over 30% in size.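 On activity change, negative = inhibition: plate controls were DMSO for no effect and PTC124 positive control mean for full effect.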 The settings on record: S16 rat Schwann cells, PMP22 element FLuc, 24 h; series mostly up to 57.5 µM; activity change, negative = inhibition: at the top concentration. The essentials: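 Rat S16 Schwann cells stably carrying a PMP22 intronic element-driven Fluc reporter were seeded overnight, then exposed to compounds for 24 h at 37 °C. Luminescence was normalized to PTC124 (positive control) and DMSO (0% activity).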
In the case of `NCCCC(N)CC(=O)NCC1NC(=O)C(CO)NC(=O)C(N)CNC(=O)C(C2CCN=C(N)N2)NC(=O)/C(=C/NC(N)=O)NC1=O` (stereo not drawn) (H-[Dap]S[Dap](ξβ3hOrn)[ΔAla(Z-3-ureido)][X3]; lactam 1-C; configuration not given here), the “activity change, negative = inhibition” value was 42.8% (inactive).
`NC(C(=O)O)[C@@H]1CC(Cl)=NO1` (stereo partly specified): the Potency is 2.56 µM (active).
Take `C[C@]12C=CC(=O)N[C@@H]1CC[C@@H]1C2CC[C@]2(C)C(C(=O)Nc3cc(C(F)(F)F)ccc3C(F)(F)F)CC[C@@H]12` (stereo partly specified): the Potency was 16.1 µM (active).

System in a further test: not listed separately
The experiment in a line: S16 Schwann cell PMP22 intronic element beta-lactamase assay (AID 624044; calls by dose curve; further: nearly all actives have a fitted effect of over 15% in size;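 on ratio activity, negative = inhibition: 0% = DMSO and -100% = potassium clavulanate positive control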). The settings on record: S16 rat Schwann cells, PMP22 element beta-lactamase FRET, 24 h; ratio activity, negative = inhibition: at 38.3 µM (top of the series). The essentials:
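Beta-lactamase reporter under a PMP22 intronic regulatory element in stable S16 rat Schwann cells; 24 h compound exposure. 460 nm blue signal normalized between DMSO (0%) and potassium clavulanate, with 535 nm FRET tracking viability; curves classed by r2 and response.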
Consider `C[C@]12O[C@H](C[C@]1(O)CO)n1c3ccccc3c3c4c(c5c6ccccc6n2c5c31)CNC4=O`, for which the Potency is 7.07 µM (active).
With `C[C@H](CCCC(C)(C)O)[C@H]1CC[C@H]2[C@@H]3CC=C4C[C@@H](O)CC[C@]4(C)[C@H]3CC[C@]12C`, the “ratio activity, negative = inhibition” value was 1.58% (inactive).
For `NC(C(=O)O)[C@@H]1CC(Cl)=NO1` (stereo partly specified), the Potency is 19.9 µM (active).
For the compound `CC1(Cn2ccnn2)[C@H](C(=O)O)N2C(=O)C[C@H]2S1(=O)=O` (stereo partly specified), the Potency was 12.6 µM (active).
Same read-out and setting: under `COc1cc(-c2ccc(-[n+]3nc(-c4ccccc4)nn3-c3ccc([N+](=O)[O-])cc3)c(OC)c2)ccc1-[n+]1nc(-c2ccccc2)nn1-c1ccc([N+](=O)[O-])cc1` stands 25.1 µM (active).

For another test, the target named is Tumor susceptibility gene 101 protein (Homo sapiens) (UniProt Q99816). Briefly: qHTS Assay for Iinhibitors of HIV-1 Budding by Blocking the Interaction of PTAP/TSG101: Hit Validation (AID 651600). Further: nearly all actives have a fitted effect of over 70% in size. On activity change, negative = inhibition: on the % scale 0 is the no-effect control and ±100 the full control effect. The settings on record: PTAP peptide/TSG101 UEV interaction, biochemical assay; series mostly up to 57.5 µM; activity change, negative = inhibition: at the top concentration. The essentials:
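Displacement of a FITC-labeled PTAP-motif peptide (50 nM) from the Tsg101 binding domain (10 uM) was monitored by fluorescence polarization after a 20 min room-temperature incubation.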
(qHTS replaces the single test concentration by a dilution series.)
As for `COc1ccc(N2C(=O)NC(=O)/C(=C\c3cn(C)c4ccccc34)C2=O)cc1`, the “activity change, negative = inhibition” value is -1.68% (inactive).
On to `Cc1cc(N2CCCC2)ccc1C=C(C#N)C#N`, for which the “activity change, negative = inhibition” value is 4.33% (inactive).
Take `Nc1ccc2c3c(cccc13)-c1ccccc1-2`: the Potency was 9.19 µM (active).
With `CC(C)C[C@H]1C(=O)N2CCC[C@H]2[C@]2(O)O[C@](NC(=O)[C@@H]3C=C4c5cccc6[nH]cc(c56)C[C@H]4N(C)C3)(C(C)C)C(=O)N12`, the “activity change, negative = inhibition” value was -7.73% (inactive).
As for `COc1cccc2c1C(=O)c1c(O)c3c(c(O)c1C2=O)CC(O)(C(C)=NO)CC3OC1CC(N)C(O)C(C)O1` (stereo unspecified), the Potency was 10.3 µM (active).
In the case of `N#CCN1CCN(c2ccc(C(F)(F)F)cc2)CC1`, the “activity change, negative = inhibition” value is 2.83% (inactive).
Take `CN1Cc2c(c(C#N)c(N)n(C)c2=S)CC1(C)C`: the Potency was 32.6 µM (active).
For the compound `CCOC(=O)c1c(/N=C/c2c(O)n(-c3ccccc3F)c(=S)[nH]c2=O)sc2c1CCCC2`, the Potency is 16.3 µM (active).
